aSyn 5UTR act = Activators via SNCA 5'UTR binding, MLPCN; activity score, % (tested at 7.5 µM), hits read low; 300,000 compounds, 7.1% hits; AID 1814; alpha-synuclein 5'UTR reporter, activators screen; in the data active = activity score below about -60%
Numbers stand for hits; . = inactive. A selection follows.

SMILES	aSyn 5UTR act
COc1ccc(C(=O)N/N=C/c2c[nH]c3ccccc23)cc1	-70
O=C(NC1CCN(Cc2ccccc2)CC1)c1ccc(Cn2c(=S)[nH]c3ccc(N4CCOCC4)cc3c2=O)cc1	-92
COc1ccc(/C=C2\CCc3ccccc3C2=O)cc1CN1CCOCC1	.
O=C(CNC(=O)c1ccccc1F)N/N=C/c1cccs1	-94
O=C(O)c1ccc(-c2noc(-c3ccccc3C(F)(F)F)n2)cc1	-109
COc1ccc2c(c1)c(/C=N/Nc1ccc(C(=O)O)cc1)c(C)n2C	-75
O=C(Nc1ccc2oc(-c3ccc(Cl)c(Cl)c3)nc2c1)c1ncn[nH]1	-168
Cc1cc(N2CCN(C)CC2)nc2ccc(NC(=S)NCCC(C)C)cc12	-85.8
O=C(O)c1ccc(Nc2nc(-c3ccccc3)cs2)cc1	-113.9
COc1cccc(-c2nc(N3CCN(C)CC3)c3ccccc3n2)c1O	-165.0
O=C(NCCc1ccccc1)c1ccc(-n2cnnn2)cc1	-66
Cc1nc2nc(-c3ccc(Cl)cc3)nn2c(C)c1Cl	-235
CCNC(=S)Nc1ccc(OCc2nc3ccccc3s2)cc1	-90
COc1ccccc1NC(=O)C(=O)N/N=C/c1ccc([N+](=O)[O-])s1	-138
COc1ccc(/C=C/C(=O)c2cc(F)ccc2OC(=O)c2ccccc2OC)cc1OC	.
COc1c(C(=O)NCCSC(C)(C)C)ccc2ccccc12	-62
CCN(CC(=O)NCc1ccc(F)cc1)C(=O)/C=C/c1ccc(OC)c(S(=O)(=O)NC(C)C)c1	.
COc1cc2ccccc2cc1C(=O)Nc1ccc(Cl)cn1	-111
O=C(Nc1nc2c(F)cccc2s1)C1CC1	-111.3
FC(F)Oc1ccc(NC(=S)NC2CCCCCCC2)cc1	-93
CN(C)c1ccc(N=Nc2ccccc2C(=O)OCC(=O)NC2CCCC2)cc1	-112
